# TTR transcr act: TTR transcription activators in neuroblastoma reporter cells, primary screen, cell-based, luminescence, SH-SY5Y, TTR promoter Gaussia luciferase | 100% = recombinant luciferase protein wells | activation, % at 16.7 µM | hit rate 1.3% among 92,000;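 active means activation above the mean of all tested compounds plus 3 SD, cut at about 9.5% in these data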;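 further: cells exposed to compounds for one day before reading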
# TTR inh HuH7: TTR promoter reporter inhibitors in hepatoma cells, counter-screen for TTR transcription activator project, cell-based, luminescence, HuH7 hepatoma; shares compounds with TTR transcr act; HuH7 TTR promoter-Gaussia luciferase reporter; inhibition, % at 16.7 µM; hit rate 4% among 1,100; AID 1117279, 2014;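 active means average inhibition above the solvent-only control wells' mean plus 3 SD, cut at about 15% in these data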;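 further: inhibitors lower well luminescence so higher value means more inhibition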
# TTR up confirm: TTR transcription activators, retest, confirmation, cell-based, luminescence, SH-SY5Y, triplicate; SHSY5Y TTR promoter Gaussia luciferase; 100% = purified Lucia enzyme wells, no cells; 1,100 tested, under 10 active; AID 1117280, 2014; activation, % at 16.7 µM; shares compounds with TTR transcr act;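 active means mean activation above a set limit taken from the earlier primary screen, cut at about 11% in these data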
# Numbers stand for hits; n = inactive. Shown is part of a subset that was picked to be rich in hits.
SMILES,TTR transcr act,others
COc1ccc(N=C2SCC(=O)N2Cc2ccccc2)cc1,n,
CN(C)CC(CCC(CN(C)C)C(O)(c1ccccc1)c1ccccc1)C(O)(c1ccccc1)c1ccccc1 (stereo not given),11,TTR inh HuH7=53;TTR up confirm=n
Cc1ccc(S(=O)(=O)N(C)C[C@H]2Oc3cc(Br)ccc3S(=O)(=O)N([C@H](C)CO)C[C@@H]2C)cc1,n,
COC[C@H]1CCCN1c1ccc2c(c1)OCCCN(C1CC1)S2(=O)=O,n,
O=C1CCC[C@H]2C[C@H](NCCc3ccncc3)CC[C@]23CCCN13,n,
NC1=NC(=O)C(CC(=O)NCc2ccccc2)S1 (stereo not given),n,
CC(C)C[C@H](NC1(C(=O)NC2CCCCC2)CCCCC1)C(=O)NCC(c1ccccc1)c1ccccc1,n,
COc1ccccc1C(=O)N1CCc2ccccc21,n,
Nc1[nH]c(C(=O)c2ccccc2)c(-c2ccc(Br)cc2)c1C(=O)NCCCN1CCOCC1,n,
COC(=O)[C@]12C[C@H](CC(=O)N3CCN(C(=O)C4CC4)CC3)C(=O)N(Cc3ccccc3)C1=C[C@H](COCc1ccccc1)O[C@@H]2C,n,
CN(C)[C@@H]1CCN(c2cccc3c2S(=O)(=O)N2CC[C@@H](C2)O3)C1,n,
COC(=O)[C@]12C[C@H](CC(=O)NCCCCc3ccccc3)C(=O)N(Cc3cccc4ccccc34)C1=C[C@H](C(C)(C)C)O[C@@H]2C,n,
CC(=O)c1cccc(N2C(=NC(=O)CCc3ccccc3)SC3CS(=O)(=O)CC32)c1 (stereo not given),n,
CCCCOc1ccc(C(=O)NCC(=O)NCC(c2ccc(OC)cc2)N2CCCC2)cc1 (stereo not given),n,
Cc1nn(-c2ccccc2)c(Cl)c1C(=O)NCC(C)C,n,
Cc1cccc(Cl)c1-n1nnnc1C1(C)CSCC(=O)N1Cc1ccc(F)cc1 (stereo not given),n,
NC1=NC[C@H](c2ccccc2)N1CC1CCCCC1,15.0,TTR inh HuH7=n;TTR up confirm=n
COC(=O)c1cccc(Cn2ccc3ccc(-c4ccc5ccn(C(=O)c6ccccc6OC)c5c4)cc32)c1,n,
O=C(Cn1cnc2ccccc2c1=O)N1CCOCC1,12,TTR inh HuH7=n;TTR up confirm=n
CC(Oc1ccccc1)C(=O)N1CCCc2ccccc21 (stereo not given),10,TTR inh HuH7=n;TTR up confirm=n
Cc1cc(C)cc(Oc2nc(-c3ccccc3)cc(C)c2S(C)(=O)=O)c1,n,
Cc1ccc(SCc2nc(N)nc(Nc3ccccc3C)n2)c(C)c1,32.1,TTR inh HuH7=n;TTR up confirm=n
CCCCNC(=O)O[C@H]1CC[C@@]23CCCN2C(=O)CCC[C@H]3[C@H]1C,n,
C=CCN1C(=O)[C@H](CC(=O)NCc2ccc(C)o2)[C@@]2(C(=O)OCC)CCCC=C12,n,
COc1ccc(S(=O)(=O)Nc2ccc(NC(C)=O)cc2)cc1,n,
SMILES,TTR transcr act,others
Cc1ccc([N+](=O)[O-])cc1N=C(c1cccc([N+](=O)[O-])c1)N1CCOCC1,15,TTR inh HuH7=n;TTR up confirm=n
O=C(NC1CCCc2c1cnn2-c1ccc(F)cc1F)c1cccs1 (stereo not given),n,
C=CCN1[C@H](CC(C)C)COc2cccc(F)c2S1(=O)=O,n,
CC1CCN(c2c(NCC3CCC(C(=O)NCc4ccccc4)CC3)c(=O)c2=O)CC1 (stereo not given),n,
O=C(CSc1nnc(Cc2ccccc2)o1)N1CCc2ccccc21,n,
Cc1ccccc1CN1CCCCC(NC(=O)c2cccc(C(F)(F)F)c2)C1=O (stereo not given),n,
C#CCOCCOCCOCCNc1nc(N2CCN(C(=O)Cn3cc(CCCN=C(N)N)nn3)CC2)nc(N2CCN(C(=O)[C@H](Cc3ccc(O)cc3)n3cc(CCO)nn3)CC2)n1,n,
COc1ccc(CNC(=O)CNC(=O)c2ccc(C(C)(C)C)cc2)cc1OC,13,TTR inh HuH7=n;TTR up confirm=n
C=C(C)C(=O)Nc1cccc(C2=NOC3(C2)C[C@@H](C(N)=O)N(C(=O)C2(C)CC2)C3)c1 (stereo not given in full),n,
COC(=O)[C@]12C[C@H](CC(=O)N3CCSCC3)C(=O)N(Cc3ccc4c(c3)OCO4)C1=C[C@H](C(C)C)O[C@@H]2C1CC1,n,
Cc1ccc(-c2nc3ccccc3nc2-c2ccccc2)cc1,n,
COc1ccc(C(=O)N2CCN(C(=O)C3COc4ccccc4O3)CC2)cc1 (stereo not given),n,
CC(C)C(NC(=O)[C@H](Cc1ccccc1)NC(=O)OCc1ccccc1)P(=O)(O)OC(Cc1ccccc1)C(=O)O (stereo not given in full),n,
CCN1CCCCC(NC(=O)c2ccc(F)cc2)C1=O (stereo not given),n,
CC(C)CNC(=O)OCc1cn(Cc2ccccc2C(F)(F)F)nn1,n,
Cc1ccccc1Nc1nc(-c2ccccc2)c(C(=O)Nc2cccnc2)s1,13.5,TTR inh HuH7=n;TTR up confirm=n
Cc1ccc(-c2cc(-c3ccccc3)nc(NN)n2)cc1,n,
COc1cccc(NC(=O)CN(C)C(=O)c2ccc(NS(=O)(=O)c3ccc(F)cc3)cc2)c1,n,
COc1ccccc1CNC(=O)C[C@@H]1C[C@H]2c3cc(NC(=O)c4ccc5c(c4)OCO5)ccc3O[C@H]2[C@@H](CO)O1,n,
O=S(=O)(c1ccccc1)C1CC1(c1ccccc1)c1ccccc1 (stereo not given),13.6,TTR inh HuH7=n;TTR up confirm=n

# Bioassay records (PubChem)
